# Results taken from ChEMBL document CHEMBL1961873, “Compounds: GSK PKIS; Assays: Nanosyn kinase panel” (2012).
# Target: Serine/threonine-protein kinase PAK 3 (Homo sapiens) (UniProt O75914)
# Conditions: at 0.1 µM
# 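Note: mean percent inhibition of PAK3, measured in a screen of the GSK published kinase inhibitor set.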
# Serine/threonine-protein kinase PAK 3 (Homo sapiens), sequence (O75914 whole entry, looked up): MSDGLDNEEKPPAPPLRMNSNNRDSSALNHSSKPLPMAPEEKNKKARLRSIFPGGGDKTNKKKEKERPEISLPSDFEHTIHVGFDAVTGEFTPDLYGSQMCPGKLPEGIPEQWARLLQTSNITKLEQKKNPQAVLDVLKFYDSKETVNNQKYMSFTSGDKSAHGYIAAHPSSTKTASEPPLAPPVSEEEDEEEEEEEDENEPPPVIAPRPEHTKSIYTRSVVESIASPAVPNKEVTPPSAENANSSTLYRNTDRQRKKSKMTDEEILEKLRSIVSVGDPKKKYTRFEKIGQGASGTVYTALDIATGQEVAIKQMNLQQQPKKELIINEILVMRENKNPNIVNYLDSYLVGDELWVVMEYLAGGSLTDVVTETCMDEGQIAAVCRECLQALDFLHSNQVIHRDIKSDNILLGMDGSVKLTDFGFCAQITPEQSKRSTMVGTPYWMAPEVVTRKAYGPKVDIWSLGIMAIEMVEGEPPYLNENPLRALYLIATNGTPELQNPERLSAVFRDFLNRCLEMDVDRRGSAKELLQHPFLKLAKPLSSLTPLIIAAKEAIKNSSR
row,SMILES,inhibition
1,CN1CCC(n2cnc(-c3ccc(F)cc3)c2-c2ccnc(N)n2)CC1,0.98%
2,NC(=O)c1sc(-n2cnc3ccc(C(F)(F)F)cc32)cc1OCc1ccccc1Br,3.71%
3,CN(C)CCOc1ccc(-c2nc(-c3ccncc3)c(-c3ccc4c(c3)CC/C4=N\O)[nH]2)cc1,3.85%
4,CCCN(CCS(C)(=O)=O)Cc1ccc(-c2ccc3ncnc(Nc4ccc(OCc5cccc(F)c5)c(Cl)c4)c3c2)o1,1.58%
5,CCc1nn2ncccc2c1-c1ccnc(NC2CC2)n1,3.09%
6,CCNC(=O)O[C@H]1CN[C@H](C#Cc2cc3ncnc(Nc4ccc(OCc5cccc(F)c5)c(Cl)c4)c3s2)C1,3.71%
7,CNC(=O)c1cccc(C#Cc2cncnc2Nc2ccc(OCc3cccc(F)c3)c(Cl)c2)c1,-0.16%
8,CCN1CCC(CC(=O)Nc2n[nH]c3nnc(-c4cccc(F)c4F)cc23)CC1,3.91%
9,c1cc(-c2cnn3nc(N4CCOCC4)ccc23)nc(NC2CC2)n1,4.26%
10,CS(=O)(=O)CCNCc1coc(-c2ccc3ncnc(Nc4ccc(OCc5ccccc5)cc4)c3c2)c1,3.37%
11,COc1ccc(-c2cc3c(N)ncnc3o2)cc1,-1.87%
12,N#Cc1c(NC(=O)CN2CCOCC2)sc2c1CCCC2,3.48%
13,Clc1ccc(-c2nn3ncccc3c2-c2ccnc(Nc3ccccc3)n2)cc1,0.58%
14,COc1cc(/C=N/Nc2ncnc3[nH]ncc23)ccc1O,4.08%
15,CC(C)(CO)CNC(=O)c1ccc2c(c1)/C(=N/Nc1ccc(S(N)(=O)=O)cc1)C(=O)N2,-1.02%
16,Cc1ccc(O)cc1Nc1ccnc2cc(-c3ccccn3)ccc12,4.92%
17,Fc1ccc(-c2nn3ccccc3c2-c2ccncc2)cc1,1.29%

row,SMILES,inhibition
1,c1ccc(-c2nc3n(c2-c2ccc4c(c2)OCO4)CCC3)nc1,1.57%
2,N#Cc1c(NC(=O)c2ccc(F)cc2)sc2c1CCCC2,1.5%
3,COc1cc(N2CCN(C(C)C)CC2)ccc1Nc1nc(Nc2ccc(F)cc2C(N)=O)c2cc[nH]c2n1,2.9%
4,COc1cc2c(cc1Nc1nc(Nc3ccsc3C(N)=O)c3cc[nH]c3n1)N(C(=O)CN(C)C)CCC2(C)C,5.68%
5,O=S(=O)(CCNCc1ccc(-c2ccc3ncnc(Nc4ccc(OCc5cccc(F)c5)c(Cl)c4)c3c2)o1)c1ccccc1,6.62%
6,CCOc1ccc2c(-c3ccnc(Nc4cccc(C(F)(F)F)c4)n3)cnn2n1,3.17%
7,Cc1ccc2c(-c3ccnc(Nc4ccccc4)n3)c(-c3ccc(F)cc3)nn2n1,3.55%
8,CNC(=O)c1cc(-c2ccc(F)cc2)cc(-c2ccc(S(=O)(=O)N3CCCC3)cc2)c1N,3.43%
9,CCn1cc(-c2ccnc3[nH]ccc23)c(-c2cccc(NC(=O)Nc3ccc(OCc4ccccc4)cc3)c2)n1,1.3%
10,COc1cc(Nc2nccc(Nc3ccc4c(C)n[nH]c4c3)n2)cc(OC)c1OC,2.53%
11,CCn1c(-c2nonc2N)nc2c(C#CC(C)(C)O)nc(OC[C@H](N)c3ccccc3)cc21,2.18%
12,c1ccc(COc2ccc(Nc3ncnc4ccc(-c5ccco5)cc34)cc2)cc1,0.44%
13,Nc1ncc(-c2cccc(S(N)(=O)=O)c2)c2scc(-c3ccc(F)c(Cl)c3)c12,5.21%
14,CS(=O)(=O)CCNCc1ccc(-c2ccc3ncnc(Nc4ccc(OCc5ccccc5)c(C(F)(F)F)c4)c3c2)o1,4.99%
15,CCN(CC)S(=O)(=O)c1ccc(OC)c(Nc2ncc(-c3ccccc3)o2)c1,0.22%
16,NS(=O)(=O)c1ccc(N/N=C2\C(=O)Nc3ccc4ncccc4c32)cc1,2.76%
17,COC(=O)Nc1nc2ccc(Oc3ccc(NC(=O)Nc4cccc(Cl)c4)cc3)cc2[nH]1,1.03%
